# TDP1 cell CPT = qHTS for Inhibitors of human tyrosyl-DNA phosphodiesterase 1 (TDP1): qHTS in cells in presence of CPT. AID 686979, 2013. Potency, µM (highest dose often 46.2 µM), for the others: top-dose activity change, negative = growth inhibition, most hits filed as inhibitors. chicken DT40 Tdp1-/-;hTDP1 cells + 20 nM CPT, ATP luminescence, 48 h. actives 12% (n = 420,000); further: on the % scale 0 is the no-effect control and ±100 the full control effect; nearly all actives have a fitted effect of over 55% in size
#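 Chicken DT40 Tdp1-/- cells stably complemented with human TDP1 were seeded at 400 cells/well in medium containing 20 nM camptothecin, exposed to pin-transferred compounds, and grown at 37 °C for at least 48 hr. Viability was read as ATP luminescence.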
# HepG2 tox = qHTS for Inhibitors of TGF-b: Cytotox Counterscreen; HepG2 CAGA-GFP viability, ATP luminescence, 18 h; actives 0.76% (n = 410,000); AID 588856, 2011; Potency, µM (top dose mostly 46.1 µM), without a hit: top-dose activity change, negative = cytotoxicity, most hits filed as cytotoxic
#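 CellTiter-Glo luminescence gave cytotoxicity after 18 hours at 37 degrees C. The cells were HepG2 CAGA-GFP in 1% FBS DMEM, stimulated with 500 pg/mL TGF-beta after compound addition. %Activity was normalised to no-cell wells (complete cell-killing) and DMSO (no toxicity), and curves were fitted and classified.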
# S2 tox = Viability Counterscreen for Primary qHTS for Inhibitors of ATXN expression | Potency, µM (series often up to 56.7 µM), actives largely listed as cytotoxic | actives 0.49% (n = 400,000) | S2 cells (HEK-293 line with an ATXN2-luciferase reporter) viability, CellTiter-Fluor protease fluorescence, 24 h; further: nearly all actives have a fitted effect of over 40% in size
# TDP1 cell noCPT = qHTS for Inhibitors of human tyrosyl-DNA phosphodiesterase 1 (TDP1): qHTS in cells in absence of CPT | AID 686978, 2013 | Potency, µM (highest dose often 46.2 µM), without a hit: top-dose activity change, negative = growth inhibition, most hits filed as inhibitors | DT40 Tdp1-/- hTDP1 cells, no CPT, ATP luminescence, 48 h | actives 15% (n = 420,000); further: on the % scale 0 is the no-effect control and ±100 the full control effect; nearly all actives have a fitted effect of over 55% in size
#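 Readout: luminescence from CellTiter-Glo after 30 min in the dark at RT. Cells: DT40 Tdp1-/- with stable hTDP1, 400/well. Exposure: compounds alone, ≥48 hr, 37 °C.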
# TGFb SMAD3 inh = qHTS for Inhibitors of TGF-b | Potency, µM (doses to about 46.1 µM), for the others: top-dose activity, negative = inhibition, actives largely listed as inhibitors | actives 1.2% (n = 410,000) | HepG2 CAGA-GFP TGF-b/SMAD3 reporter, GFP fluorescence, 18 h; TGF-beta stimulated, 500 pg/mL final; further: on the % scale 0 is the no-effect control and ±100 the full control effect; nearly all actives have a fitted effect of over 65% in size
#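 Inhibition was scored as loss of TGF-beta-induced (500 pg/mL final, 18 hours, 37 degrees C) GFP in HEPG2 cells carrying a CAGA-GFP reporter, in DMEM with 1% FBS. Well GFP was summed per cell; Activity was normalised to unstimulated and stimulated DMSO wells, then concentration-response fitting.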
# ATXN2 expr inh = Primary qHTS for Inhibitors of ATXN expression. Potency, µM (series often up to 57 µM), inactives show at the highest dose activity change, negative = inhibition, most hits filed as inhibitors. actives 0.72% (n = 360,000). HEK-293 ATXN2-luciferase reporter, luminescence, 24 h; further: on the % scale 0 is the no-effect control and ±100 the full control effect; nearly all actives have a fitted effect of over 55% in size
#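 qHTS (up to 57 uM final) was run with 24 h compound exposure of reporter cells at 37 °C. Each well was multiplexed: SteadyGlo luminescence measured ATXN2-luciferase expression after a fluorogenic Gly-Phe-AFC viability readout (25 uM final).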
# Active calls of the source: *; i = inactive; ? = inconclusive; · = not tested or not shown; [ ] = dose if it differs, or a comment. A selection: hits, their analogues and other compounds. The true share with any hit is near 17%. The call rests on the fitted dose curve; in most records, active means well fitted curve in the direction sought with a large enough effect; inconclusive means small, poorly fitted or top-dose-only effect, or another doubt; inactive means no such curve, though single readings can be large; an effect the other way counts as inactive or inconclusive. Potency means the concentration at half of the fitted maximal effect.
SMILES,TDP1 cell CPT,HepG2 tox,S2 tox,TDP1 cell noCPT,TGFb SMAD3 inh,ATXN2 expr inh
Cc1cccc(CN(C)C[C@@H]2OCc3cnnn3CCCC(=O)N([C@@H](C)CO)C[C@H]2C)c1,0%,2%,i,6%,9%,10%
CCN1CCN(C(=O)c2ccc(Cl)c(S(=O)(=O)N3CCCCC3)c2)CC1,?,-55%,i,0%,0%,-1%
Cn1nc(Cc2cccc3ccccc23)c(C#N)c1N,·,1%,i,·,4%,1%
Cc1ccc(S(=O)(=O)NC(=O)Nc2ccc(N(C)C)cc2)cc1,21µM*,-94%,?,16µM*,?,-19%
COc1cc(=O)n2c(c1C(=O)NC(C)c1ccco1)CCN(C(=O)c1cccc(C)c1)CC2 (stereo not given),1%,·,i,9%,·,·
CC12CCC(C(=O)Nc3cccc(Cl)c3)(C(Br)C1=O)C2(C)C (stereo not given),?,-25%,i,18µM*,-29%,0%
O=C(Nc1ccc([N+](=O)[O-])cc1)C1CC1(c1ccccc1)c1ccccc1 (stereo not given),?,-26%,i,?,-20%,-23%
CCOC1=C2[C@H](c3ccccc3)N(S(=O)(=O)c3ccc(C)cc3)[C@H](C(C)C)[C@H]2n2c(=O)n(-c3ccccc3)c(=O)n2C1,-11%,0%,i,-11%,?,9%
COC(=O)C1=CN(CC2CCCO2)C=C(C(=O)OC)C1c1cccc(O)c1 (stereo not given),3%,-2%,·,-6%,5%,12%[11.3 µM]
O=C(Nc1ccccc1C(=O)OCc1cc(=O)n2c3c(sc2n1)CCCC3)c1ccccc1,21µM*,-32%,·,?,?,·
c1ccc(CN2CCN(c3nc4ccccc4n4cnnc34)CC2)cc1,13µM*,1%,i,?,-6%,-23%
CCOC(=O)c1ccc(N2C(=O)C(O)=C(C(C)=O)C2c2ccc([N+](=O)[O-])cc2)cc1 (stereo not given),4%,-16%,?,-7%,-2%,·
CCC(CC)C(=O)N(CCc1ccc(OC)cc1)Cc1nc2ccccc2c(=O)[nH]1,23µM*,-30%,?,21µM*,?,-12%
CCN1CCCCC(=N/O)/C(=N/O)CCCC1,-3%,-8%,i,-18%,-9%,·
CC1CCCN(S(=O)(=O)c2ccc(NC(=O)C3CCN(C(=O)c4ccco4)CC3)cc2)C1 (stereo not given),21µM*,-8%,i,13µM*,14%,-11%
COc1ccc(Cn2c(CCC(=O)NCc3cccc(Cl)c3)nc3cccnc32)cc1,?,-28%,i,?,?,-8%
Cc1ccc(N=Cc2c(C)[nH]n(-c3nc4ccccc4[nH]3)c2=O)cc1,3.3µM*,0.4µM*,i,4.1µM*,-7%,?
O=C1NC(=S)NC(=O)C1Nc1ccc(Cl)cc1,?,-9%,i,7.3µM*,-5%,-7%
C#Cc1ccc(NC(=O)C2(C)CCN2C(=O)Cc2ccc(C(C)C)cc2)cc1 (stereo not given),?,-28%,?,?,-7%,?
Cc1cc(C)c(S(=O)(=O)c2c(C)cccc2C)c(OCC(C)C)n1,23µM*,5%,i,13µM*,?,-17%
CSc1ncnc2c1ncn2CCCN(C)CCc1ccccn1,7%,-3%,i,-5%,?,1%
O=C(CN(C(=O)c1ccccc1Cl)N1C(=O)CCCC1=O)c1ccc(Cl)cc1,-4%,9%,i,-1%,12%,·
COc1ccc(/C=C/C(=O)NC2CCCCCCC2)cc1S(=O)(=O)N1CCOCC1,21µM*,-18%,?,21µM*,?,10%
